Rows were chosen to be rich in hits. Some 2.1% of all compounds tested hit in one or more screens of this group.
aSyn yeast inh: qHTS of alpha-syn Inhibitors. AID 652106, 2013. Potency, µM (top dose mostly 46.1 µM), for the others: at the top dose growth rescue (activation), usual class: activators. actives 0.14% (n = 370,000). Yeast expressing alpha-synuclein, growth rescue, BacTiter-Glo, 24 h; also: % of control where 0% means no effect; nearly all actives have a fitted effect of over 65% in size
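Screening used galactose-induced yeast with toxic alpha-synuclein levels, exposed to compound for 24 hr at 30 deg C. Cell growth, read with BacTiter-Glo luminescence, gave the measured signal.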
TDP43 rescue: qHTS of TDP-43 Inhibitors | actives 1.8% (n = 410,000) | AID 652104, 2013 | Potency, µM (highest dose often 46.1 µM), for the others: at the highest dose growth rescue (activation), actives largely listed as activators | TDP-43 expressing yeast growth rescue, BacTiter-Glo, 24 h; also: % of control where 0% means no effect; nearly all actives have a fitted effect of over 50% in size
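Readout is BacTiter-Glo luminescence of cell growth, so inhibitors register as activators. TDP-43-expressing yeast at OD600=0.02 in galactose medium, after raffinose pregrowth to mid-log, were incubated with compound for 24 hr at 30 deg C.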
FUS suppressor: qHTS for Suppressors of FUS Proteinopathy: Primary screen using FUS-linked yeast assay. actives 0.24% (n = 390,000). AID 1347120, 2019. S. cerevisiae FUS-expressing, growth rescue, OD600, 24 h. Potency, µM (top dose mostly 76.6 µM), most hits filed as activators;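 also: plate controls were DMSO vehicle for no effect and reference control for full effect; nearly all actives have a fitted effect of over 55% in size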
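Quantitative HTS measuring growth restoration of FUS-toxic yeast. Galactose-induced cells (OD 0.005) were exposed 24hr at 30C to compounds at several concentrations, then absorbance at 600 nm was recorded.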
Abeta rescue: qHTS for compounds that reverse cellular toxicity of Amyloid beta (A-beta) peptide in yeast: Primary Screen. AID 1347071, 2019. actives 0.063% (n = 410,000). yeast expressing A-beta42, growth rescue, OD600, 48 h; response scale: 0% DMSO, 100% iron-clioquinol control. Potency, µM (series often up to 46.1 µM), actives largely listed as activators; also: nearly all actives have a fitted effect of over 55% in size
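Growth rescue measured by 600 nm absorbance after 48 h yeast culture at 30 C with compound. Values normalized between DMSO and an equimolar ferric chloride plus clioquinol control.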
* marks the source's active call; other numbers are inactive results; i = inactive; ? = inconclusive; / = not tested or not shown; [ ] = dose if it differs, or a comment. Calls follow the shape of the dose curve; as a rule, active = well fitted curve in the direction sought with a large enough effect; inconclusive = small, poorly fitted or top-dose-only effect, or another doubt; inactive = no such curve, though single readings can be large; an effect the other way counts as inactive or inconclusive. Potency is read from the fitted curve at half-maximal effect.

SMILES	aSyn yeast inh	TDP43 rescue	FUS suppressor	Abeta rescue
C=CCC[C@@H](Cc1ccc(F)cc1)C(=O)OC[C@@H](Cc1c[nH]c2ccccc12)NC(=O)[C@@H](CC=C)CC(=O)N[C@H](CO)Cc1ccccc1	3.1%	9.1%	25.1µM*	i
COC(=O)[C@]1(CNS(=O)(=O)C2CC2)CC(=O)N(C)[C@@H]1c1ccccc1	/	/	i	/
CCC(=O)N1CCc2cc(Br)cc(S(=O)(=O)CCC(=O)NCCc3cccc(C)c3)c21	/	2.9%	i	i
COC(=O)C1=C2c3[nH]c4ccccc4c3CCN2C(=O)CC1	9.6%	10µM*	i	i
O=S(=O)(NCCOc1ccccc1Cl)c1ccc2oc3ccccc3c2c1	?	19.3%	i	i
CCN1CCN(C(=O)c2ccc3c(c2)c(C)c(C)n3Cc2ccccc2)CC1	6.4%	11.6%	i	i
O=C1NC(c2ccccc2)=C(c2nc3ccccc3s2)C(c2ccc(O)cc2)N1 (configuration not stated)	3.9%	-32.3%	35.5µM*	i
CCOc1ccc(-c2cc(C(=O)OC)c3n(c2=O)CCC3)cc1	/	/	i	/
O=C1C(=Cc2ccccn2)CCc2ccccc21	0.7%	17.8µM*	i	i
O=C(c1ccccc1)c1ccc(C(=O)N2CCN(c3ccccc3Cl)CC2)cc1	1.1%	11.2µM*	?	i
O=C(Cn1c(=O)c2cccn2c2cccnc21)NCCCN1CCN(c2ccc(Cl)cc2)CC1	/	/	i	/
CC(C)C1C(=O)N(Cc2cn(CCC3OCCO3)nn2)CCS(=O)(=O)N1Cc1ccc(-c2ccccc2)cc1 (configuration not stated)	0.4%	?	?	i
Clc1ccc(OCc2nnc(-c3ccccc3Br)o2)cc1	12.3%	6.4%	i	i
Cc1ccc(-n2c(C)cc(C(=O)CSc3nnnn3C)c2C)cc1	0.5%	31.6µM*	i	i
CC(C)C[C@H]1COc2cccc(F)c2S(=O)(=O)N1Cc1cn(Cc2ccc(F)cc2)nn1	/	/	i	/
C[C@@]12CCC3[C@@](CCC4[C@@]3(C)CCC[C@@]4(C)C(=O)O)(CC1=O)C2 (some centres not stated)	5.0%	20µM*	i	i
CCCCC1(C)NC(=O)c2c(C)sc(C(=O)OCC)c2N1 (configuration not stated)	13.5%	20µM*	i	i
CCCCn1cc2c(c1-c1ccccc1Br)c(=O)n(C)c(=O)n2C	/	0.0%	i	i
C=CCC[C@H](Cc1ccc(F)cc1)C(=O)OC[C@@H](Cc1c[nH]c2ccccc12)NC(=O)[C@@H](CC=C)CC(=O)N[C@@H](CO)Cc1ccccc1	4.9%	-3.0%	i	i
C=CC[C@H](CC(=O)N[C@H](CO)Cc1ccccc1)C(=O)N[C@H](COC(=O)[C@@H](CC=C)CC(=O)OC(C)(C)C)Cc1c[nH]c2ccccc12	-4.3%	-11.2%	17.8µM*	i
COC(=O)CS(=O)(=O)c1nnc([C@H](Cc2ccccc2)NC(=O)OC(C)(C)C)o1	-21.3%	35.5µM*	/	i
CCCCC(CC)CNC(=O)c1[nH]c(C)c(C(C)=O)c1C (configuration not stated)	-1.2%	12.6µM*	i	i
O=C(C(=O)N1CCC(c2ccccc2)CC1)c1ccc(F)c(F)c1	9.4%	22.4µM*	i	i
O=c1oc2ccccc2cc1-c1csc(Nc2nc3c(F)cccc3s2)n1	1.5%	-3.1%	/	i
O=C(NCc1ccccc1)c1ccc2oc(=O)n(Cc3ccccc3)c2c1	/	22.4µM*	i	i
SMILES	aSyn yeast inh	TDP43 rescue	FUS suppressor	Abeta rescue
CC(OC(=O)CCc1c[nH]c2ccccc12)C(=O)c1ccccc1 (configuration not stated)	6.1%	35.5µM*	i	i
Cc1nnc(SCC(=O)Nc2cc(C(C)(C)C)nn2-c2ccccc2)s1	-1.3%	-12.1%	/	i
COc1ccc(C2CC(=O)c3cnc(NC(=O)c4cccc(OC)c4)nc3C2)cc1 (configuration not stated)	1.3%	?	i	i
Nc1nc(-c2ccco2)nn1C(=O)c1ccc(F)cc1	4.4%	11.2µM*	i	i
Cc1ccc(C(=O)c2cn(Cc3cccc(C)c3)c3nc(C)ccc3c2=O)cc1	/	20µM*	i	i
CCOC(=O)CC1(C)NC(=O)c2c(C)sc(C(=O)OCC)c2N1 (configuration not stated)	11.2%	5.8%	/	i
CCSc1ccccc1C(=O)n1nnc2ccccc21	7.3%	9.1%	i	i
Cc1nc(C)c(-c2csc(NCc3ccccc3)n2)s1	-1.6%	20µM*	i	i
Cc1cccc(CS(=O)(=O)c2nnc([C@H](Cc3ccccc3)NC(=O)OC(C)(C)C)o2)c1	-28.9%	-56.7%	?	i
COc1ccc(CCNc2nc(-c3sc(C)nc3C)cs2)cc1OC	-0.1%	22.4µM*	i	i
CCOc1ccc(CNC(=O)Cn2ccc3cc(S(=O)(=O)N4CCCCC4)ccc32)cc1	/	18.6%	15.8µM*	i
COc1ccc([C@H]2OC(=O)C[C@H]2C(=O)N2CCCC2)cc1OC	/	/	i	/
COc1ccc(/C=C(\C#N)C(=O)Nc2cccnc2)cc1	-6.4%	0.7%	/	i
CC(C)C1C(=O)N(Cc2cn(CCC3OCCO3)nn2)CCS(=O)(=O)N1Cc1ccc(-c2ccncc2)cc1 (configuration not stated)	-2.1%	17.8%	i	i
O=C(c1cc(Cl)cc(Cl)c1)N1CC[C@H]2[C@H](CCCN2Cc2ccc(F)cc2)C1	/	/	i	/
CCOC(=O)Cc1csc(NC(=O)c2ccc3ncsc3c2)n1	-14.7%	14.1µM*	i	i
CC1CCCCC1C(=O)N1CCC(Oc2cccnc2)CC1 (configuration not stated)	/	/	i	/
Cc1ccc(CNCc2cn[nH]c2-c2ccc(C)cc2)cc1	1.1%	/	/	/
O=C(NCCNc1ccc([N+](=O)[O-])cc1C(F)(F)F)c1ccccc1F	15.4%	20µM*	i	i
N/C(=N\OC(=O)C12CC3CC(CC(C3)C1)C2)c1ccncc1	-17.7%	12.6µM*	i	i
Cc1ccc(CN2CCCCC(NC(=O)c3ccc(Br)cc3)C2=O)cc1 (configuration not stated)	/	/	i	/
O=C(Nc1ncc2c(n1)-c1ccccc1CC2)c1ccc(Cl)cc1	12.8%	3.2%	i	i
Cc1cccc(NC(=O)c2cccc(S(=O)(=O)N(C)C3CCCCC3)c2)n1	11.5%	20µM*	i	i
CCCCOC(=O)/C=C/c1ccc(OC(=O)OC)c(OC(=O)OC)c1	-41.2%	14.1µM*	i	i
CC(C)(C)N1C(=O)[C@H]2[C@@H](c3ccc(Br)cc3)N3C(=O)N(c4ccccc4)C(=O)[C@@]3(Cc3ccccc3)[C@H]2C1=O	13.8%	-4.4%	?	i
SMILES	aSyn yeast inh	TDP43 rescue	FUS suppressor	Abeta rescue
COc1cccc(CNc2nc3cc(-c4ccc(F)cc4)sc3c(=O)n2C)c1OC	1.2%	0.0%	i	i
Cc1cc(SCc2cc(=O)n3ccsc3n2)nc2ccccc12	1.0%	11.2µM*	i	i
CCOC(=O)[C@]12CCCCC/C=C\1N(Cc1ccc(OC)cc1)C(=O)[C@H]2CC(=O)N1CCCC1	/	/	i	/
CCCC[C@@H]1C(=O)N2N=Cc3cscc3[C@H]2N2N=Cc3cscc3[C@@H]12	/	/	i	/
O=C(O)C1CCN(C(=O)c2ccccc2N2C(=O)[C@@H]3Cc4c([nH]c5ccccc45)C(c4cccc(Cl)c4)N3C2=O)CC1 (some centres not stated)	2.2%	0.0%	12.6µM*	i
CC(C)[C@H](NC(=O)[C@@H]1CCCN1)C(=O)N1CCC2CCN(S(=O)(=O)c3ccccc3)CC21 (some centres not stated)	/	/	i	/

Compound activity: PubChem BioAssay, National Center for Advancing Translational Sciences (NCATS)
